Sampled rows, rich in hits. Any-hit rate of the full collection: about 17%.
TDP1 block: TDP1 (human) enzyme inhibition. recombinant TDP1, AlphaScreen DNA substrate cleavage. Potency, µM (highest dose often 130 µM), usual class: inhibitors. actives 0.28% (n = 350,000); further: nearly all actives have a fitted effect of over 40% in size
Target sequence (Q9NUW8 whole entry, looked up): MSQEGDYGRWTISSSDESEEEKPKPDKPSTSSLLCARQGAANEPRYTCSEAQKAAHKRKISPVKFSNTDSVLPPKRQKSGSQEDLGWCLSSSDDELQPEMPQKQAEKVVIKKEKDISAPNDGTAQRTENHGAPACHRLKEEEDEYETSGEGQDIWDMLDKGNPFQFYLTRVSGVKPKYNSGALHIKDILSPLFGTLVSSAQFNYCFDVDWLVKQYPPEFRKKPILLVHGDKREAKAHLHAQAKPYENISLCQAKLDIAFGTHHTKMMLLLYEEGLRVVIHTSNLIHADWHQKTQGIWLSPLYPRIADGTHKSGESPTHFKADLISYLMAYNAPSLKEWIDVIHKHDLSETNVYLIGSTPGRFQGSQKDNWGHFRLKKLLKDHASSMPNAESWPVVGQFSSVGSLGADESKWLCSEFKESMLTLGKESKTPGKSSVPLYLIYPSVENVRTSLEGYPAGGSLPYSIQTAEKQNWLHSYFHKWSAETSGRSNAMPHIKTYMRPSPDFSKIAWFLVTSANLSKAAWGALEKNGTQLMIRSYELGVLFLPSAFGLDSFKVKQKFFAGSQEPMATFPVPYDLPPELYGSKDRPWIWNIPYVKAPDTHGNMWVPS
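Tdp1 1 nM final; 15 min RT w/ cpd; substrate 15 nM, 5 min; beads 10 ug/ml, 10 min; AlphaScreen read. Neg ctrl: no enzyme.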
TDP1 cell CPT: DT40-hTDP1 cell growth loss with CPT; chicken DT40 Tdp1-/-;hTDP1 cells + 20 nM CPT, ATP luminescence, 48 h; actives 12% (n = 420,000); Potency, µM (titrated, usually from 46.2 µM), actives largely listed as inhibitors; AID 686979; further: nearly all actives have a fitted effect of over 55% in size
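Chicken DT40 Tdp1-/- cells complemented with human TDP1, 400 cells/well, exposed to compounds plus 20 nM camptothecin for at least 48 h at 37 C; viability read as ATP content by CellTiter-Glo luminescence.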
DT40 TDP1 no CPT: qHTS for Inhibitors of human tyrosyl-DNA phosphodiesterase 1 (TDP1): qHTS in cells in absence of CPT; DT40 Tdp1-/- hTDP1 cells, no CPT, ATP luminescence, 48 h; Potency, µM (series often up to 46.2 µM), usual class: inhibitors; actives 15% (n = 420,000); further: nearly all actives have a fitted effect of over 55% in size
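Readout: luminescence from CellTiter-Glo after 30 min in the dark at RT. Cells: DT40 Tdp1-/- with stable hTDP1, 400/well. Exposure: compounds alone, ≥48 hr, 37 °C.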
ClpP mod: qHTS Assay for Activators of ClpP; ATP-dependent Clp protease proteolytic subunit (Bacillus subtilis (strain 168)), P80244; purified B. subtilis ClpP, FRET peptide cleavage, 20 min; Potency, µM (doses to about 57.5 µM); actives 1.9% (n = 340,000); AID 651965, 2013; active means well fitted falling curve with a large enough effect; inconclusive means small, poorly fitted or top-dose-only effect; inactive means no such curve, though single readings can be large or run the other way; further: the source files actives as falling curves though it sought activators and does not explain the sign; nearly all actives have a fitted effect of over 65% in size
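Buffer: 100 mM Tris/HCl pH8, 100 mM KCl, 0.05% low protease BSA, 2.5% glycerol, 0.01% Tween-20. ClpP 10 microg/mL final; 20 min RT; delta FRET normalized to ADEP and DMSO controls.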
Hits are given with their value; 0 = inactive; ? = inconclusive; - = not tested or not shown; ! = not confirmed by another sample; [ ] = another dose, or the depositor's remark. Unless noted, the call rests on the fitted dose curve; in most records, active means well fitted curve in the direction sought with a large enough effect; inconclusive means small, poorly fitted or top-dose-only effect, or another doubt; inactive means no such curve, though single readings can be large; an effect the other way counts as inactive or inconclusive.

SMILES | TDP1 block | TDP1 cell CPT | DT40 TDP1 no CPT | ClpP mod
CC1(C)CC(=O)C2=C(C1)NC(Nc1nc3ccccc3o1)=NC2c1ccccc1 (centres undefined) | 0 | 2.82µM | 2.82µM | 0
C=CCn1c(N)c(C(=O)OC(C)(C)C)c2nc3ccccc3nc21 | 0 | 21µM | 12µM | 0
Cc1ccc(-c2c[n+](CC(=O)OCc3ccccc3)c3n2CCC3)cc1 | 0 | 0 | 0 | 0
CCN(CC)S(=O)(=O)c1ccc(N2CCN(S(=O)(=O)c3ccccc3)CC2)nc1 | 0 | 0 | ? | -
COc1ccc(C2=C(C)C(N3CCC(C(=O)NCc4ccco4)CC3)=NS2(=O)=O)cc1 | 0 | 0 | ? | 0
CN(C)c1ccc(/C=C(/C(=O)c2ccc(Cl)cc2Cl)n2cncn2)cc1 | 0 | 23µM | 23µM | 0
CC(=O)N1CC(=O)N(c2ccccc2)C1=O | - | 0 | 0 | 0
O=C1C2C(c3ccccc3)CC=CC2C(c2ccc(C(F)(F)F)cc2)N1Cc1ccccc1 (centres undefined) | 0 | - | - | -
O=C(Cc1ccc(S(=O)(=O)N2CCCC2)s1)Nc1cccc([N+](=O)[O-])c1 | 0 | ? | 16µM | 0
CC1(OC(=O)CCc2ccccc2)C(=O)C=C2C=C(c3ccc(C#N)cc3)N(C3CCCCC3)C=C2C1=O (centres undefined) | 0[21 µM] | 26µM | ? | 0
O=C1CCN(Cc2ccc(Cl)cc2Cl)C(=O)N1 | - | 0 | 0 | -
COc1ccccc1N=Cc1nc(-c2ccccc2)oc1OC(C)=O | 0 | ? | ? | 0
CON(C)C(=O)CCC1CCCN1C(=O)OC(C)(C)C (centres undefined) | 0 | 0 | 0 | 0
Cc1ccsc1C(=O)NC1CCCN(Cc2ccc(Cl)cc2)C1 (centres undefined) | 0 | ? | 15µM | 0
COc1ccc(C(=O)N/C(=C\c2cn(S(=O)(=O)N(C)C)c3ccccc23)C(=O)NCCN2CCOCC2)cc1 | 0 | 0 | 0 | 0
CCOC(=O)c1cccc(NC(=O)CC(c2ccc(F)cc2)N2Cc3ccccc3C2=O)c1 (centres undefined) | 0 | ? | 25.9µM | 0
CC1CCN(S(=O)(=O)c2ccc3nc(N4CCN(c5ccc(F)cc5)CC4)ccc3c2)CC1 | 0 | 0 | 0 | 0
COc1cc(/C=C(/C#N)c2ccccc2F)ccc1OCc1ccccc1 | 0 | 16.4µM | 18.4µM | 0
O=[N+]([O-])c1ccc(Oc2ccc(C(F)(F)F)cn2)cc1 | 0 | 0 | 0 | -
COc1cc(OC)c(OC)cc1CNCC1COc2ccccc2O1 (centres undefined) | - | ? | ? | 0
Cc1cc(N2CCN(S(=O)(=O)c3ccc(Cl)cc3)CC2)c2ccccc2n1 | 0 | 23µM | 21µM | ?
COc1ccc(/C=C/C(=O)Nc2nc(-c3cccs3)ns2)cc1 | 0 | ? | 18µM | 0
O=C(Cc1ccccc1)NO | 0 | 0 | 0 | 0
COc1cc(C#Cc2ccc3cc(CCO)oc(=O)c3c2)cc(OC)c1 | 0 | ? | 18.4µM | 0
Cc1c(C(=O)Nc2cccc([N+](=O)[O-])c2)cnn1-c1ccccc1 | - | ? | ? | 0
SMILES | TDP1 block | TDP1 cell CPT | DT40 TDP1 no CPT | ClpP mod
CCC(=O)N1CCc2cc(CNS(=O)(=O)c3ccccc3F)ccc21 | 0 | 0 | 0 | 0
O=C(NCCN1CCN(c2ccc([N+](=O)[O-])cc2)CC1)NCc1ccccc1 | 0 | ? | 8.2µM | 0
O=C1CCC/C=C\C[C@@H](CC(=O)N(CCO)Cc2ccccc2)C(=O)N[C@H](Cc2c[nH]c3ccccc23)CO1 | 0 | ? | 16µM | 0
COc1ccccc1CNC(=O)Cn1ncn2c(cc3sccc32)c1=O | 0 | 0 | 0 | 0
Cc1cc(-c2onc3ccc(Cl)cc23)ccc1O | 0 | ? | ? | -
NC(=O)N/N=C/c1c(Sc2nnnn2-c2ccccc2)nc2ccccn2c1=O | 0 | 2.9µM | 2.6µM | 0
O=C(CCC1CCCNC1)c1ccccc1 (centres undefined) | 0 | - | - | -
CC(C)(C)NC(=O)/C(=C/c1ccco1)c1ccccc1 | 0 | 0 | 0 | 0
Cc1cccc(C(=O)N2CCc3cc(CNC(=O)c4ccc(Br)o4)ccc32)c1 | 0 | 18.4µM | ? | 0
Cc1cc(C)c(S(=O)(=O)N2CCCCC2CCNC(=O)C(=O)NC2CC2)c(C)c1 (centres undefined) | - | 0 | 0 | 0
COC(=O)C1(C(=O)OC)C/C=C\C/C=C\c2ccccc2[C@@H]1C[N+](=O)[O-] | 0 | - | - | -
CCOc1ccc(-c2nc(C#N)c(N3CCN(CC)CC3)o2)cc1 | 0 | ? | ? | 10µM
CC1(C)OC(=O)C2=C(CC(CCc3ccccc3)OC2c2ccccc2)O1 (centres undefined) | - | 13µM | 20.6µM | 0
COc1ccc(C)cc1-n1nnc(C(=O)Nc2cccc(SC)c2)c1C | 0 | ? | ? | 0
COc1ccc(Cl)cc1NC(=O)CN(C)C(=O)c1ccc(-n2cncn2)cc1 | 0 | 0 | 0 | -
COc1ccc(NC(=O)CCCCC#Cc2ccccc2)cc1 | 0 | ? | 14.6µM | 0
Cc1cc(C)c(S(=O)(=O)c2ccc(Cl)cc2)c(Cl)n1 | 0 | 0 | 0 | -
Cc1c(C(=O)NCC2Cc3cccc(-c4cncnc4)c3O2)c(-c2ccccc2)nn1-c1ccccc1 (centres undefined) | - | 0[9.04 µM] | 0 | -
CCOc1cc(C=O)cc(Cl)c1OCC(N)=O | 0 | ? | 18µM | 0
O=[N+]([O-])c1cccc(S(=O)(=O)c2ccc(NCCO)c([N+](=O)[O-])c2)c1 | 0 | ? | ? | -
CCCCC(CC)CNC(=O)CCCCCn1c(=O)[nH]c2ccsc2c1=O (centres undefined) | 0 | ? | 23µM | 0
CC(=O)Nc1nc(C)c(-c2csc(Nc3cccc([N+](=O)[O-])c3)n2)s1 | 0 | 8.2µM | 5.17µM | 0
Fc1cc(NC(=S)NCc2ccc(CNC(=S)Nc3ccc(Cl)c(F)c3)cc2)ccc1Cl | - | ? | 13µM | 0
O=C1c2sc3nc4c(c(=O)n3c2C(=O)N1c1ccccc1)CCC4 | 0 | 4.1µM | 6.5µM | 0
COc1ccccc1CN(C)C(=O)CN1CCN(CC(=O)Nc2ccccc2Cl)CC1 | 0 | 23.1µM | 23.1µM | 0
SMILES | TDP1 block | TDP1 cell CPT | DT40 TDP1 no CPT | ClpP mod
c1ccc(C(Cc2nc(-c3ccncc3)no2)c2ccccc2)cc1 | 0 | 18µM | ? | 0
CCc1c(C(C)S(=O)(=O)c2ccc(C)cc2)[nH]c(=O)n1-c1ccc(C)cc1 (centres undefined) | 0 | ? | 29µM | 0
CCCCCCC#CC1C=CC(OC(C)=O)C(COC(C)=O)O1 (centres undefined) | 0[21 µM] | - | - | -
Cc1ccc2c(c1)c(N=O)c(O)n2Cc1ccc(Cl)cc1 | 0 | 0 | 0 | -
CN(Cc1ccco1)C(=O)CN1C(=O)NC2(CCCCC2)C1=O | 0 | 0 | 0 | 0
Cc1cccc2cc(/C=C/C(=O)c3ccco3)c(Cl)nc12 | 0 | 4.61µM | 8.2µM | -
COC(=O)c1ccccc1NC(=O)N1c2ccccc2Sc2ccccc21 | 0 | 18.4µM | ? | ?

Source: PubChem BioAssay (National Center for Advancing Translational Sciences (NCATS))
